Only some compounds are listed: those with a hit (about 12% of all), similar ones and a draw of the others.
G9a inh: G9a (human) methyltransferase inhibition; G9a H3K9 monomethylation, AlphaScreen, 2 h; Potency, µM (doses to about 102 µM), usual class: inhibitors; actives 8.8% (n = 350,000); note: nearly all actives have a fitted effect of over 75% in size
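G9a (20 nM) preincubated 15 min RT with compounds, then 500 nM biotinylated H3K9 peptide and 20 uM SAM added; 2 h RT reaction. Monomethyl-H3K9 product detected by AlphaScreen with anti-H3K9me1 antibody, streptavidin donor and anti-rabbit IgG acceptor beads.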
Sfp PPTase inh: inhibitors of Bacillus subtilis Sfp phosphopantetheinyl transferase; Biochemical Sfp PPTase activity, qHTS; Potency, µM, most hits filed as inhibitors; actives 3.5% (n = 310,000); AID 1490;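 note: the enzyme is Sfp with the accession as filed and its product quenches rhodamine fluorescence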
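Compounds were incubated with enzyme (final 15 nM) for 15 min at room temperature before substrate addition started the reaction. Fluorescence at 525 nm excitation, 598 nm emission was recorded immediately and after 30 minutes.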
BAZ2B block: inhibitors of human BAZ2B bromodomain; Q9UIF8; AlphaScreen BAZ2B-H3K14Ac peptide displacement; Potency, µM (doses to about 114 µM), usual class: inhibitors; actives 4.4% (n = 360,000); AID 504333; note: nearly all actives have a fitted effect of over 60% in size
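BAZ2B (50 nM) with biotin-H3(5-23)K14Ac peptide (50 nM) in PBS pH 7.4, 0.01% Tween-20, preformed 30 min, then compound 30 min at room temperature; top concentration 110uM. AlphaScreen streptavidin donor/nickel chelate acceptor beads (10 ug/mL final), 20 min dark, signal read.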
HP1b chromo inh: inhibitors of HP1-beta chromodomain binding to methylated histone tails; P83916; AlphaScreen HP1-beta / biotin-H3K9me3 peptide binding; Potency, µM (series often up to 114 µM), actives largely listed as inhibitors; actives 0.56% (n = 390,000); AID 540317; note: nearly all actives have a fitted effect of over 70% in size
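Compound inhibition of the preformed complex between 50 nM HP1-beta and 50 nM biotinylated H3K9me3 peptide was read by AlphaScreen. Buffer was PBS pH 7.4 with 0.01% Tween-20. Incubations ran 30 min at room temperature, with 10 ug/mL donor/acceptor beads.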
JMJD2A Tudor inh: inhibitors of human JMJD2A Tudor domain; Potency, µM (doses to about 114 µM), usual class: inhibitors; O75164; AID 504339; AlphaScreen JMJD2A-Tudor / H3K4me3 peptide binding; actives 4.4% (n = 390,000); note: nearly all actives have a fitted effect of over 50% in size
L3MBTL1 block: L3MBTL1 (human) inhibition | Q9Y468 | AlphaScreen L3MBTL1–H3K9me1 peptide binding | Potency, µM (series often up to 57.1 µM), usual class: inhibitors | actives 0.66% (n = 230,000) | AID 485360; note: nearly all actives have a fitted effect of over 60% in size
Target sequence (Q9Y468 whole entry, looked up): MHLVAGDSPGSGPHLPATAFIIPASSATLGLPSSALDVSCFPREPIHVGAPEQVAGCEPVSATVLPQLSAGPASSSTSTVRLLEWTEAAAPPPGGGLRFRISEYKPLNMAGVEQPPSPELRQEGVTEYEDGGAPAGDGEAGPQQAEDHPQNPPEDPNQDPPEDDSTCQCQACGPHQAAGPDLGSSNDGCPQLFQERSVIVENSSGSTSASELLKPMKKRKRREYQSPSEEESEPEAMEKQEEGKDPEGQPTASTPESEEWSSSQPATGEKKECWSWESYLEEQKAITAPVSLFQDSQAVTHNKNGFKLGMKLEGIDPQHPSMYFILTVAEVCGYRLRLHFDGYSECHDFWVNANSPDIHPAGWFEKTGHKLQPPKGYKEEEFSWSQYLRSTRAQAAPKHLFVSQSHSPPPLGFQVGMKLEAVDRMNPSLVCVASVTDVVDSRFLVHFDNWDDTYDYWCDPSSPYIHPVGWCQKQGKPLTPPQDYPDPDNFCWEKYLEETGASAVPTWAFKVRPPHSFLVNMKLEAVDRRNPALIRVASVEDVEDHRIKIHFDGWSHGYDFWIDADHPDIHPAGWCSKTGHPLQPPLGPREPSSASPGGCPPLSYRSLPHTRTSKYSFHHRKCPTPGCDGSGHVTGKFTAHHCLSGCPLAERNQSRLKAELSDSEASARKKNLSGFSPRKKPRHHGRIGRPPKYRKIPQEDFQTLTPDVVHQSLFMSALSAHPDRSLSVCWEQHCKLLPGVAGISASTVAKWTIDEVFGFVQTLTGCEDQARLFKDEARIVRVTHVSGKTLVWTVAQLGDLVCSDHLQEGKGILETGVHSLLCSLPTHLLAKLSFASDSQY
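AlphaScreen assay: L3MBTL1 (50 nM final) was preincubated 30 min at room temperature with biotinylated H3(1-15)K9me1 peptide (75 nM final), then 30 min with library compounds; streptavidin donor and nickel chelate acceptor beads (10 ug/mL final) added, 30 min dark.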
A number is an active result; . = inactive; ? = inconclusive; / = no result given; ! = a repeat was not active; [ ] = another dose, or the depositor's remark. Calls come from the whole dose curve; as a rule, active = well fitted curve in the direction sought with a large enough effect; inconclusive = small, poorly fitted or top-dose-only effect, or another doubt; inactive = no such curve, though single readings can be large; an effect the other way counts as inactive or inconclusive.

SMILES	G9a inh	Sfp PPTase inh	BAZ2B block	HP1b chromo inh	JMJD2A Tudor inh	L3MBTL1 block
C=CCNC(=S)N/N=C(\C)c1cccnc1	.	15.8µM	.	.	.	.[2.29 µM]
O=C(O)c1cccc(Sc2ccc(Br)cc2C(=O)O)c1	.[2.33 µM]	/	.	.	.	.
O=C(COC(=O)c1cc(-c2cccs2)nc2ccccc12)NCc1ccco1	?	22µM	?	.	?	?
c1ccc(COc2ccc(OCCN3CCCC3)cc2)cc1	?	.	.	.	?	.
CC(C)(C)NC(=O)C(=O)NN=C1CCCCCCCCCCC1	.	79µM	.	.	.	/
CCOc1ccccc1-c1c2cc(O)c(=O)cc-2oc2cc(O)c(O)cc12	10µM	32µM	7.1µM	.	1µM	1.3µM
CCOCCCNC(=O)C1CCN(C(=O)c2cc3sccc3n2C)CC1	.	/	.	.	.	/
CCOC(=O)c1nc(N/N=C/c2ccccc2)sc1Br	44.7µM	.	.	.	.	.
COc1ccc(C(C)=O)cc1CSc1nc(NCc2ccccc2)c2ccccc2n1	.	/	.	.	.	/
COc1ccc2c(c1)sc1ncc(C(=O)NCc3ccccc3F)c(=O)n12	.	/	.	.	.	/
O=C(O)c1cc(=O)c2ccccc2[nH]1	10µM!	.	?	.	?	.
Cc1ccc(C)c(N2CCN(C(=O)C(C)n3c(C)c4cnn(-c5ccccc5)c(=O)c4c3C)CC2)c1 (stereo unspecified)	.	/	.	.	.	/
CC(C)C[C@@H](CN)NC(=O)c1nc[nH]c1C(=O)N[C@@H](Cc1ccccc1)C(=O)CNC[C@H](C)NC(=O)c1nc[nH]c1C(=O)N[C@@H](CC(=O)O)C(=O)O	/	/	/	.	?	/
O=C(CN1CCCN(S(=O)(=O)c2ccc(Br)s2)CC1)Nc1ccc(Cl)cc1	.[12.7 µM]	.	.	.	.	/
CN1CCN(C(=S)NC(=O)c2cccc(S(=O)(=O)N(C)C)c2)CC1	14µM	?	.	.	.	.
c1coc(CNC2C3CC4CC(C3)CC2C4)c1 (stereo unspecified)	.	.	.	.	.	/
CO[C@@H]1COC(=O)CC=C[C@@H](C)[C@@H]2C=C[C@H](O)[C@@H](COC(=O)C/C=C\[C@H]1C)O2	/	.	/	/	/	/
C/C(=N\NS(=O)(=O)c1ccc(Cl)c([N+](=O)[O-])c1)c1ccc(C)o1	.[12.7 µM]	.	79µM	.	?	/
Cc1cccc(C)c1NC(=O)CN(C)C(=O)CSCc1c(C)noc1C	.[12.7 µM]	/	.	.	.	.
Cc1cc(/C=C2/C(=N)N3C(=NC2=O)SN=C3S(C)(=O)=O)c(C)n1-c1ccccc1F	50.1µM	.	44.7µM	.	?	/
CCCCCC[n+]1c(-c2ccccc2)csc1Nc1ccccc1	15.8µM	.	17.8µM	.	.	.
Cc1ccc(CCNC(=O)c2ccc(CSCc3ccccc3Cl)o2)cc1	.	/	.	.	.	/
CCCN1CCN(CC(=O)Nc2nnc(C)s2)CC1	/	.	.	.	.	/
COC(=O)c1ccc(C2C(C(=O)c3ccc(C)o3)=C(O)C(=O)N2c2cc(C)on2)cc1 (stereo unspecified)	50µM	.	.	.	.	/
O=C(N/N=C/c1ccccn1)c1ccc(Br)o1	.	18µM	71µM	.	.	.
SMILES	G9a inh	Sfp PPTase inh	BAZ2B block	HP1b chromo inh	JMJD2A Tudor inh	L3MBTL1 block
CCc1ccccc1Nc1cc(C(=O)NCCc2ccccc2)c2ccccc2n1	.	/	/	.	.	/
Cc1ccccc1CN1c2ccccc2-c2nc(SCC(=O)NCc3ccccc3)ncc2S1(=O)=O	.	/	.	.	.	/
COc1ccc(NC(=O)c2cc3cc(C)ccc3[nH]2)cc1	.	/	.	.	.	/
Cc1oc(/N=C/c2c(O)ccc3ccccc23)c(C#N)c1C	1.58µM	.	/	/	/	.
COc1ccc(N2CCN(S(=O)(=O)CCNC(=O)c3ccc(Br)o3)CC2)cc1	79.4µM	.	.	.	.	/
CCCCc1nc2c(c3c1C[C@H](C)OC3)CN(C(=O)C1CC1)CC2	/	.	/	/	/	/
COc1cc(NC(=O)COC(=O)CCc2nc3ccccc3c(=O)[nH]2)cc(OC)c1	/	/	/	.	.	.
O=c1oc2c3c4c(cc2s1)CCCN4CCC3	7.9µM	18µM	56µM	?	18µM	/
CC(C)(C)c1ccc(C(=O)NC(=S)Nc2sc3c(c2C#N)CCC3)cc1	?	?	.	?	?	.
COc1cc(OC)c(NC(=O)CCCn2nc(C)c3c(C)n(-c4ccccc4)nc3c2=O)cc1Cl	.	/	.	.	.	/
O=Cc1ccc(-c2cccc([N+](=O)[O-])c2)o1	/	.	.	.	.	.
CN(C(=O)CSc1nnc(NCc2ccccc2)s1)C1CCS(=O)(=O)C1 (stereo unspecified)	50µM	.	.	.	.	.
C=CCOC(=O)C1=C(C)NC(SCC(=O)Nc2ccccc2)=C(C#N)C1c1ccco1 (stereo unspecified)	?	.	.	.	.	.
CCOc1ccccc1OCCOCCOc1ccccc1[N+](=O)[O-]	.	.	.	.	.	.
Cc1cc(NC(=O)CN2CCC(O)CC2)nc2c1c(=O)oc1ccccc12	.	/	.	.	.	/
O=C(Nc1ccc([N+](=O)[O-])cn1)c1cc(-c2cccc(Br)c2)nc2ccccc12	?	.	.	.	.	.
CCc1ccc(OCC(=O)NNC(=S)NC(=O)C2CC2)c(Br)c1	10µM	.	?	.	?	/
Cc1ccccc1NC(=O)c1c(NC(=O)c2ccncc2)sc2c1CCC(C(C)(C)C)C2 (stereo unspecified)	17.8µM	/	.	.	?	/
COc1ccc(-c2nn(-c3ccccc3)cc2C(=O)NC(=S)NNC(=O)c2ccncc2)cc1	32µM	.	.	?	?	/
Cc1cc(OCCCCCNCCO)ccc1Cl	.	.	.	.	.	.
O=C(NCC(c1ccc(F)cc1)N1CCOCC1)c1ccc(Br)o1 (stereo unspecified)	50.1µM	.	?	.	.	.
NC(=O)c1sc2nc3c(cc2c1N)CCCCCC3	50µM	32µM	.	.	.	.
CC(=O)Oc1ccc(C(=C2CCCCC2)c2ccc(OC(C)=O)cc2)cc1	.[12.7 µM]	.	/	/	/	/
CC(C)CCOCC(O)CCC(=O)NNC(=S)Nc1ccccc1 (stereo unspecified)	28µM	.	.	.	.	.
CCc1nn2c(=O)cc(COC(=O)c3ccccc3NC(=O)C3CCCCC3)nc2s1	.	/	.	.	.	/
Cc1ccc(NC(=O)CN2C(=O)CCc3ccccc32)cc1C	.	/	79.4µM	.	?	/
CCc1noc(-c2ccc(N3CCC(C)CC3)c([N+](=O)[O-])c2)n1	.	/	.	.	.	/
